Inconclusive results are not listed. Values without a mark were called inactive. Activity calls are given as the source filed them. Unless noted, the call rests on the fitted dose curve; in most records, active means well fitted curve in the direction sought with a large enough effect in the repeat runs; inconclusive means weak or mixed curves; inactive means no such curve, though single readings can be large; an effect the other way counts as inactive or inconclusive.

We go through six compounds from PubChem BioAssay (Tox21).

Test [1] in a line: qHTS assay to identify small molecule agonists of the peroxisome proliferator-activated receptor delta (PPARd) signaling pathway - cell viability counter screen (AID 743211). Further: on the % scale 0 is the no-effect control and ±100 the full control effect; nearly all actives have a fitted effect of over 55% in size. A digest of the protocol: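 Counter screen for cytotoxicity run in parallel with the PPARd reporter screen. Beta-lactamase reporter HEK293H cells exposed to compounds 17 h; ATP-based CellTiter-Glo luminescence quantified viability.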

For test [2], the target named is Peroxisome proliferator-activated receptor delta (Homo sapiens) (UniProt Q03181). Briefly: qHTS assay to identify small molecule agonists of the peroxisome proliferator-activated receptor delta (PPARd) signaling pathway (AID 743212; calls by dose curve;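 further: HEK293H cells with PPARd UAS beta-lactamase reporter GeneBLAzer system; on the % scale 0 is the no-effect control and ±100 the full control effect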). The method in brief: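 Beta-lactamase reporter readout: a ratiometric FRET signal from the LiveBLAzer substrate after 2 h at room temperature. Compound exposure at 37 °C in PPARδ-bla HEK293H cells driven by an upstream activator sequence.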
Chain of Peroxisome proliferator-activated receptor delta (Homo sapiens) (Q03181 whole entry, looked up): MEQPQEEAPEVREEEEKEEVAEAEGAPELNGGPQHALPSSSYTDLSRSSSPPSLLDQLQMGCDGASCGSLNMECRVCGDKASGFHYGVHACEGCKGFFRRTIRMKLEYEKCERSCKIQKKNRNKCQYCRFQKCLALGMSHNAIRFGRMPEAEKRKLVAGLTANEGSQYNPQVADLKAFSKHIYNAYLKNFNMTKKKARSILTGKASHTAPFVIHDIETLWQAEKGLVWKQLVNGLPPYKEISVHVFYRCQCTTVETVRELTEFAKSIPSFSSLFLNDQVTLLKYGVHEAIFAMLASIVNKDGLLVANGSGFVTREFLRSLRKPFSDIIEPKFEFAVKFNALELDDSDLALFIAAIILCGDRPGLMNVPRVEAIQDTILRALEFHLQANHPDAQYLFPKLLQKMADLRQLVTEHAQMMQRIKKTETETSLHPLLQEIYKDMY

A short description of test [3]: qHTS assay to identify small molecule antagonists of the peroxisome proliferator-activated receptor delta (PPARd) signaling pathway - cell viability counter screen (AID 743213). Further: on the % scale 0 is the no-effect control and ±100 the full control effect; nearly all actives have a fitted effect of over 50% in size. A digest of the protocol: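 HEK293H cells with the PPARd UAS-bla reporter, co-treated 17 h at 37 C with compounds and L165041 (300 nM final), were lysed with CellTiter-Glo. Luminescence indicated viable cell content.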
A general note: In qHTS, concentration-response curves come from the screen itself.

The nature of test [4]: qHTS assay to identify small molecule agonists of the farnesoid-X-receptor (FXR) signaling pathway - cell viability counter screen (AID 743218). Further: on the % scale 0 is the no-effect control and ±100 the full control effect; nearly all actives have a fitted effect of over 45% in size. A digest of the protocol:
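Viability of FXR-bla HEK 293T cells is measured by ATP-based CellTiter-Glo luminescence following 16 h compound treatment at 37 C and a prior 2 h room-temperature beta-lactamase substrate step.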

Test [5] in a line: qHTS assay to identify small molecule agonists of the vitamin D receptor (VDR) signaling pathway - cell viability counter screen (AID 743224). Further: series mostly up to about 63 µM; on the % scale 0 is the no-effect control and ±100 the full control effect; nearly all actives have a fitted effect of over 50% in size. A digest of the protocol: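 Compounds were pin-transferred onto VDR-bla cells plated 4 h earlier; following 16 h incubation at 37C, cell viability was quantified by CellTiter-Glo luminescence after 30 min at room temperature.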
The nature of test [6]: qHTS assay to identify small molecule antagonists of the vitamin D receptor (VDR) signaling pathway - cell viability counter screen (AID 743225). Further: on the % scale 0 is the no-effect control and ±100 the full control effect; nearly all actives have a fitted effect of over 50% in size. A digest of the protocol: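 HEK293T VDR-bla; cpd + 1a,25-(OH)2D3 3 nM final, 16 h 37C/5% CO2; B/G FRET substrate 2 h RT; then CellTiter-Glo 30 min RT, luminescence.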
A short description of test [7]: qHTS assay to identify small molecule agonists of the NFkB signaling pathway - cell viability counter screen (AID 1159515; calls by dose curve; further: series mostly up to about 61 µM; on the % scale 0 is the no-effect control and ±100 the full control effect; nearly all actives have a fitted effect of over 55% in size). A digest of the protocol: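 Parallel cytotoxicity counter screen in ME-180 cells carrying an NFkB-response-element beta-lactamase reporter, 2,000 cells/well. Compound exposure lasted 5 hr at 37 C, 5% CO2. Cell viability was quantified by CellTiter-Glo luminescence.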

Test [8] in a line: qHTS assay to identify small molecule agonists of the endoplasmic reticulum stress response signaling pathway (AID 1159516; active means well fitted activation curve with a large enough effect in the signal ratio in the repeat runs, not every such curve was filed as active; the % refers to the signal ratio; further: on the % scale 0 is the no-effect control and ±100 the full control effect). A digest of the protocol: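 Using a HeLa line with an ESRE-driven beta-lactamase gene, agonist activity was measured by FRET substrate fluorescence (460 and 530 nm emission) after cells were treated with compounds for 5 hr at 37 C and 5% CO2.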
Test [9] can be described thus: qHTS assay to identify small molecule agonists of the endoplasmic reticulum stress response signaling pathway - cell viability counter screen (AID 1159517; calls by dose curve;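 further: HeLa cells carrying an ER stress response element beta-lactamase reporter; series mostly up to about 61 µM; on the % scale 0 is the no-effect control and ±100 the full control effect; nearly all actives have a fitted effect of over 50% in size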). A digest of the protocol: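 ESRE-bla HeLa cells (1,500/well) were plated overnight at 37 C and exposed to compounds for 5 hr. After the 2 hr beta-lactamase substrate read, CellTiter-Glo went into the same wells, and luminescence was read after 30 min at room temperature.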

The nature of test [10]: qHTS assay to identify small molecule antagonists of the retinoid-related orphan receptor gamma (ROR-gamma) signaling pathway - cell viability counter screen (AID 1159520). The method in brief: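 Cytotoxicity was read from cellular ATP (CellTiter-Glo luminescence) after 16 hr at 37 C with 1 uM doxycycline induction. The inducer was added 2 hr after compound transfer to Tet-on ROR gamma CHO cells.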

Test [11] concerns the target Nuclear receptor ROR-gamma (Homo sapiens) (UniProt P51449). In words: qHTS assay to identify small molecule antagonists of the retinoid-related orphan receptor gamma (ROR-gamma) signaling pathway (AID 1159521; further: nearly all actives have a fitted effect of over 50% in size; further: potency means the concentration at half of the fitted maximal effect). The method in brief:
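Cells were plated, rested 4 h at 37 C, exposed to compounds for 2 h, then given 1 uM final doxycycline hyclate to induce RORγ expression. After 16 h, ONE-Glo luminescence from the ROR response element reporter was measured.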

The nature of test [12]: qHTS assay to identify small molecule agonists of the AP-1 signaling pathway - cell viability counter screen (AID 1159525; calls by dose curve; further: nearly all actives have a fitted effect of over 55% in size). A digest of the protocol:
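Intracellular ATP by Cell Titer Glo luminescence (30 min, RT) in the same ME-180 AP-1-bla wells after the 5 h compound exposure at 37 °C. Normalised to tetra n-octyl ammonium bromide and DMSO controls.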

In test [13] the target is Retinoic acid receptor RXR-alpha (Homo sapiens) (UniProt P19793). In words: qHTS assay to identify small molecule agonists of the RXR signaling pathway (AID 1159527; calls by dose curve; further: on the % scale 0 is the no-effect control and ±100 the full control effect; nearly all actives have a fitted effect of over 35% in size). A digest of the protocol:
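Cells plated at 2,000/well, rested 5 hr at 37 C, pin-dosed with DMSO compound solutions, incubated 16 hr, then loaded with B/G FRET substrate for 2 hr at RT before dual-emission fluorescence reading.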

For test [14], the target named is Peroxisome proliferator-activated receptor delta (Homo sapiens) (UniProt Q03181). Briefly: qHTS assay to identify small molecule antagonists of the peroxisome proliferator-activated receptor delta (PPARd) signaling pathway (AID 743215; active means well fitted inhibition curve with a large enough effect in the signal ratio in the repeat runs, not every such curve was filed as active; the % refers to the signal ratio;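 further: cells stimulated with agonist L165041 at 300 nM final during compound exposure; series mostly up to about 62 µM; on the % scale 0 is the no-effect control and ±100 the full control effect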). The method in brief:
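Plated HEK293H PPARd-bla cells rested 5 h at 37 C and 5% CO2. Compound, then agonist L165041 at 300 nM final, was added; 17 h at 37 C followed. Substrate loading, 2 h room temperature, fluorescence measured.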

Test [15] concerns the target Vitamin D3 receptor (Homo sapiens) (UniProt P11473). Briefly: qHTS assay to identify small molecule agonists of the vitamin D receptor (VDR) signaling pathway (AID 743222; calls by dose curve; further: on the % scale 0 is the no-effect control and ±100 the full control effect). The method in brief:
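Fluorescence from cleaved LiveBLAzer B/G FRET substrate served as readout. VDR-bla cells had been treated 16 h at 37C with test compounds in DMSO, following a 4 h settling period, and substrate was loaded for 2 h at RT.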

Test [16] is described as follows: qHTS assay to identify small molecule agonists of the AP-1 signaling pathway (AID 1159526; calls by dose curve; further: on the % scale 0 is the no-effect control and ±100 the full control effect).
The nature of test [17]: qHTS assay to identify small molecule antagonists of the farnesoid-X-receptor (FXR) signaling pathway - cell viability counter screen (AID 743221; active means well fitted cell-killing curve with a large enough effect in the repeat runs, not every such curve was filed as active). A digest of the protocol:
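Multiplexed counter screen: viability of FXR-bla HEK 293T cells under agonist stimulation by chenodeoxycholic acid (50 uM, final) and test compound for 16 h at 37 C, measured by CellTiter-Glo luminescence in the reporter wells.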

For test [18], the target named is Bile acid receptor (Homo sapiens) (UniProt Q96RI1). In words: qHTS assay to identify small molecule antagonists of the farnesoid-X-receptor (FXR) signaling pathway (AID 743217; active means well fitted inhibition curve with a large enough effect in the signal ratio in the repeat runs, not every such curve was filed as active; the % refers to the signal ratio; further: on the % scale 0 is the no-effect control and ±100 the full control effect). The method in brief:
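Screen of the Tox21 10K library in quantitative HTS format using FXR-UAS-bla HEK 293T reporter cells. Agonist chenodeoxycholic acid, 50 uM final, added with compounds; 16 h incubation at 37 °C; beta-lactamase FRET fluorescence measured.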

The target is the same in test [19]. Briefly: qHTS assay to identify small molecule agonists of the farnesoid-X-receptor (FXR) signaling pathway (AID 743220; active means well fitted activation curve with a large enough effect in the signal ratio in the repeat runs, not every such curve was filed as active; the % refers to the signal ratio; further: on the % scale 0 is the no-effect control and ±100 the full control effect). A digest of the protocol: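 FXR-UAS-bla HEK 293T cells carrying a UAS-driven beta-lactamase reporter were plated for 5 h at 37C/5% CO2, then exposed to DMSO-dissolved Tox21 10K compounds for 16 h at 37C. A LiveBLAzer B/G FRET substrate was loaded for 2 h at room temperature before fluorescence reading.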

For test [20], the target named is Vitamin D3 receptor (Homo sapiens) (UniProt P11473). In words: qHTS assay to identify small molecule antagonists of the vitamin D receptor (VDR) signaling pathway (AID 743223; active means well fitted inhibition curve with a large enough effect in the signal ratio in the repeat runs, not every such curve was filed as active; the % refers to the signal ratio; further: on the % scale 0 is the no-effect control and ±100 the full control effect). A digest of the protocol:
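Cells carrying a VDR-driven beta-lactamase reporter (VDR-bla) were co-treated with compound and 3 nM final 1alpha,25-dihydroxyvitamin D3 for 16 h at 37C; reporter activity was measured as FRET substrate fluorescence after 2 h at room temperature.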

Chain of Retinoic acid receptor RXR-alpha (Homo sapiens) (P19793 whole entry, looked up): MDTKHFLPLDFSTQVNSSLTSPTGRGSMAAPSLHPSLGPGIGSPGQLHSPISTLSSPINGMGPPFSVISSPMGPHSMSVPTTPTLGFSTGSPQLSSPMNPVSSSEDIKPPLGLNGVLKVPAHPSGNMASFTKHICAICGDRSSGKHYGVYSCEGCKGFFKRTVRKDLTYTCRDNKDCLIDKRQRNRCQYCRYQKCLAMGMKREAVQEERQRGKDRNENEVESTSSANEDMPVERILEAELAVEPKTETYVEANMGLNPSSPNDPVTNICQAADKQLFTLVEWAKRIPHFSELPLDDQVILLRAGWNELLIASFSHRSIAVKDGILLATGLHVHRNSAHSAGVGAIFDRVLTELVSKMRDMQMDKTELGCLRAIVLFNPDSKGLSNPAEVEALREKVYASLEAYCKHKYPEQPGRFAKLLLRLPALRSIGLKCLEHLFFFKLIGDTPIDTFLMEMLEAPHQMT
Chain of Vitamin D3 receptor (Homo sapiens) (P11473 whole entry, looked up): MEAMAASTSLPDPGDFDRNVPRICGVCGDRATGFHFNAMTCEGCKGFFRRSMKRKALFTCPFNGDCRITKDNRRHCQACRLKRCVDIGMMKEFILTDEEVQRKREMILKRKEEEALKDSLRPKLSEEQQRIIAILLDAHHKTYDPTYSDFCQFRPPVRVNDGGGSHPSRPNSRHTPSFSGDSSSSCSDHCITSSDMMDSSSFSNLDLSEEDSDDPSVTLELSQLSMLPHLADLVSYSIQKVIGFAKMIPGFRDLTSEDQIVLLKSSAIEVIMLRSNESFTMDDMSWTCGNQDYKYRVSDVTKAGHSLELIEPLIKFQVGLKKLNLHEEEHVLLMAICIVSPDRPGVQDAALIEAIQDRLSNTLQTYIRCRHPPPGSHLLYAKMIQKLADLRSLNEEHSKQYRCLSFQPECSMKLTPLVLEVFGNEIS
Chain of Bile acid receptor (Homo sapiens) (Q96RI1 whole entry, looked up): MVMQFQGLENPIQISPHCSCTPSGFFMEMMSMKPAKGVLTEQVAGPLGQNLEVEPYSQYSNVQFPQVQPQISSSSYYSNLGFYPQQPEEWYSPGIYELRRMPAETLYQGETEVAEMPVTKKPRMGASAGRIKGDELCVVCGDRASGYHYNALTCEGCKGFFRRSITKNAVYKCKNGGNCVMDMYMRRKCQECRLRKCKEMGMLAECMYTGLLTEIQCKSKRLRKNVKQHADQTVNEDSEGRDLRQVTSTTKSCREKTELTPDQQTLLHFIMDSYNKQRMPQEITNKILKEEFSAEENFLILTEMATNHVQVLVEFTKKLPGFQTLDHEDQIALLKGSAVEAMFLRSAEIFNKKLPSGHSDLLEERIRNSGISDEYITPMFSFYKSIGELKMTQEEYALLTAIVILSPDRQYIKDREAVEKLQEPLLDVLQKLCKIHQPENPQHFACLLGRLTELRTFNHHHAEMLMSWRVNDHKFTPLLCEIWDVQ

As for `CC[C@]12CCCN3CCc4c(n(c5ccccc45)C(=O)C1)[C@@H]32`, the Potency result in test [1], in test [3], in test [4], in test [5], in test [6] and in test [7] was “inactive” in each case. Further, the Potency entry in test [8], in [10], in test [11], in test [12] and in test [13] was “inactive” in each case. The compound was classed as inactive in test [2] and in test [9].

With `CC[C@@H]1C[C@H](N(Cc2cc(C(F)(F)F)cc(C(F)(F)F)c2)C(C)=O)c2cc(C(F)(F)F)ccc2N1C(=O)OC(C)C`, the Potency entry in [1], in test [4], in [5], in [6], in test [7] and in test [8] was “inactive” in each case. Further, the Potency entry in test [10], in test [11], in [12] and in test [16] was “inactive” in each case. In addition, the call in test [14], in [15] and in test [9] was inactive.

Consider `C=Cc1c(C)c2cc3[nH]c(cc4nc(cc5nc(cc1[nH]2)C(C)=C5CCC(=O)O)C(CCC(=O)O)=C4C)c(C)c3C=C`, for which the outcome in test [2], in [15] and in test [9] was inactive. Moreover, the Potency result in test [3], in [4], in [17], in test [6], in [7] and in test [8] was “inactive” each time. In addition, the Potency entry in test [10], in test [12] and in [13] was “inactive” throughout. Further, the Potency in test [11] was 26.6 µM (active).

With `O=C(CC(=O)c1ccccc1)c1ccccc1`, the Potency entry in test [1], in test [3], in [4], in test [20], in [7] and in [8] was “inactive” each time. Also, the Potency result in test [10], in test [11] and in test [12] was “inactive” throughout. In addition, the result in [2], in test [14], in test [18], in test [19], in test [15] and in test [9] was inactive.

Take `O=C(CCN1CCN2CCCC2C1)N1c2ccccc2Sc2ccc(Cl)cc21` (stereo not drawn): the Potency result in test [1], in test [17], in [5], in [6], in test [7] and in test [8] was “inactive” in each case. Further, the outcome in test [15] and in test [9] was inactive. Besides, the activity, negative = cytotoxicity in [10] was -0.0801% [at 19 µM]. Further, in test [11], the activity change, negative = inhibition is -2.48% [at 19 µM]. In addition, the viability change, negative = cytotoxic in test [12] is -1.69% [at 15.8 µM]. Besides, the activation in [16] is -5.81% [at 15.8 µM].

`CCCCCCCCCCCCCCCBr`: the Potency entry in test [1], in [3], in test [4], in test [5], in test [6] and in [7] was “inactive” in each case. In addition, the Potency result in test [8], in test [10], in test [11], in test [12] and in [13] was “inactive” throughout. The compound was classed as inactive in test [2], in test [14], in [18], in [19], in [15] and in test [9].
